Entries with a potency or affinity are not part of this list.
What was measured:
[1] = tested on: Klebsiella pneumoniae; conditions: Concentration 32 ug.mL-1;; ASSAY_TEST Inhibition of Bacterial Growth; detection method Absorption (OD600); MEDIA CAMHB; plate type 384well; NBS; CORNING #3640; time 18 hr
[2] = tested on: Candida albicans; conditions: Concentration 32 ug.mL-1; ASSAY_TEST Inhibition of Fungal Growth; detection method Absorption (OD530)
[3] = tested on: Cryptococcus neoformans; conditions: Concentration 32 ug.mL-1; ASSAY_TEST Inhibition of Fungal Growth; detection method Resazurin; Absorption (OD600-OD570); plate type 384well; NBS; CORNING #3640

Row | Compound | Inhibition [1] [%] | Inhibition [2] [%] | Inhibition [3] [%]
1 | O=c1c2nnc(SCc3ccccc3F)n2ccn1-c1ccc(F)cc1 | -2.87 | 2.17 | -5.92
2 | CCCCn1c(=O)c2sccc2n2c(=O)n(CC(=O)NC(C)C)nc12 | 11.23 | 0.06 | -16.69
3 | COc1cccc(CNC(=O)CSc2nnc3c4cc(-c5cc(C)ccc5C)nn4ccn23)c1OC | 10.97 | 2.62 | -25.27
4 | COc1ccc(CNC(=O)CSc2nnc3c4cc(-c5ccc(C)cc5)nn4ccn23)cc1 | 9.18 | 1.16 | -27.11
5 | COc1ccccc1N1CCN(C(=O)Cn2nc3ccc(-c4ccc(C)c(C)c4)nn3c2=O)CC1 | 9.25 | -0.19 | -3.44
6 | Cc1ccccc1Oc1nccn2c(=O)n(CC(=O)Nc3ccc(Cl)c(Cl)c3)nc12 | 6.86 | 2.23 | -12.87
7 | COc1ccc(CN(c2ccc(OC)cc2)S(=O)(=O)c2ccc3nnc(C)n3c2)cc1 | 9.27 | 0.4 | -1.1
8 | CC(C)Sc1ccc2nn(CC(=O)Nc3ccccc3F)c(=O)n2n1 | 9.69 | 2.46 | -3.85
9 | CSc1ccc(CNC(=O)Cn2nc3c(Oc4ccc(C)cc4)nccn3c2=O)cc1 | -2.38 | 4.95 | -4.29
10 | CCOc1ccc(N(Cc2ccccc2)S(=O)(=O)c2ccc3nncn3c2)cc1 | 6.93 | 2.75 | -0.95
11 | CCc1nnc2c(S(=O)(=O)N(Cc3cccc(OC)c3)c3ccc(F)cc3)cccn12 | -0.6 | 3.42 | -6.42
12 | COc1ccc(CCn2c(=O)c3sccc3n3c(=O)n(Cc4ccc(F)cc4)nc23)cc1OC | 6.56 | 11.53 | -31.44
13 | C=Cc1ccc(CN(c2cccc(Cl)c2)S(=O)(=O)c2cccn3c(C)nnc23)cc1 | 6.94 | 1.33 | -16.09
14 | Cc1nnc2c(=O)n(CC(=O)Nc3ccc(Cl)cc3F)c3ccccc3n12 | 7.95 | 0.4 | -18.26
15 | COc1ccccc1-n1ccn2c(SCc3cc(C)ccc3C)nnc2c1=O | 16.48 | 0.1 | -7.82
16 | Cc1nnc2ccc(S(=O)(=O)N(Cc3cccc(F)c3)c3ccc4c(c3)OCO4)cn12 | 1.28 | 3.36 | -7.24
17 | COc1cccc(C(=O)CSc2nnc3c(=O)n(-c4ccc(F)cc4)ccn23)c1 | 7.79 | 2.89 | -4.94
18 | COc1ccc(NC(=O)Cn2nc3c(Sc4ccccc4)nccn3c2=O)cc1OC | 6.09 | 1.58 | -22.41
19 | CCc1ccccc1NC(=O)CSc1nnc2ccc(C(=O)Nc3cccc(F)c3)cn12 | 6.52 | 8.2 | -4.61
20 | COc1ccc(-c2cc3c4nnc(SCC(=O)Nc5cccc(C)c5C)n4ccn3n2)cc1 | 2.16 | 3.48 | -22.8

Row | Compound | Inhibition [1] [%] | Inhibition [2] [%] | Inhibition [3] [%]
21 | COc1ccc(NC(=O)Cn2nc3c(N4CCOCC4)nccn3c2=O)c(OC)c1 | 20.77 | 0.63 | -16.42
22 | CCC(C)NC(=O)Cn1nc2n(CCC(=O)NC3CCCCC3)c(=O)c3ccccc3n2c1=O (configuration not stated) | -2.01 | 3.91 | -20.86
23 | COc1ccc(NC(=O)Cn2nc3c4cc(-c5ccc(C)cc5)nn4ccn3c2=O)c(OC)c1 | 9.2 | 7.88 | -29.92
24 | O=C(Cn1nc2ccc(-c3ccc(Cl)cc3)nn2c1=O)N1CCN(c2ccccc2F)CC1 | 1.3 | 2.81 | -11.05
25 | CCOC(=O)c1ccccc1NC(=O)Cn1nc2c(Oc3cccc(C)c3C)nccn2c1=O | 7.42 | 0.56 | -7.85
26 | Cc1cc(C)c(NC(=O)Cn2nc3ccc(SC4CCCCC4)nn3c2=O)c(C)c1 | 7.83 | 19.78 | -14.71
27 | CC(C)c1nnc2c(SCC(=O)N3CCN(c4ccccc4F)CC3)nc3ccccc3n12 | 4.71 | -5.14 | -28.6
28 | O=C(Cn1nc2ccc(-c3ccccc3)nn2c1=O)N1CCN(c2ccc(F)cc2)CC1 | 3.94 | -0.37 | -5.73
29 | CCc1ccccc1Sc1nccn2c(=O)n(CC(=O)Nc3ccc(C)cc3)nc12 | -4.69 | 39.33 | -9.26
30 | CCc1ccc(NC(=O)Cn2nc3ccc(SC(C)(C)C)nn3c2=O)cc1 | 14.6 | 4.19 | -17.5
31 | COc1ccc(N(Cc2ccccc2F)S(=O)(=O)c2ccc3nnc(C)n3c2)cc1 | 4.15 | -0.01 | -2.71
32 | Cc1cc2nn(CC(=O)Nc3ccccc3C)c(=O)n2c(Nc2ccc(F)c(C)c2)n1 | 13.6 | 21.67 | -6.31
33 | O=C(Cn1nc2ccc(Sc3ccccc3)nn2c1=O)Nc1ccc(Cl)cc1 | 9.24 | 8.96 | -7.55
34 | CC(C)c1nnc2c(SCC(=O)Nc3cccc(Br)c3)nc3ccccc3n12 | 2.52 | 2.36 | -16.07
35 | Cc1cccc(C)c1NC(=O)CSc1nc2ccccc2n2c(C)nnc12 | 9.22 | 0.67 | -4.49
36 | O=C(Cn1nc2c(Oc3ccccc3)nccn2c1=O)Nc1ccc(Cl)cc1 | 8.01 | -0.31 | -10.29
37 | Cc1cc(C)c(NC(=O)Cn2nc3ccc(Sc4cccc(F)c4)nn3c2=O)c(C)c1 | 1.06 | 2.95 | -10.61
38 | CCc1ccc(N(Cc2cccc(OC)c2)S(=O)(=O)c2cccn3cnnc23)cc1 | 14.16 | 4.11 | -10.89
39 | O=c1n(Cc2cccc(Br)c2)nc2ccc(-c3ccccc3)nn12 | 10.27 | 5.28 | -13.38
40 | Cc1ccc(-c2ccc3nn(CC(=O)Nc4cccc(Cl)c4)c(=O)n3n2)cc1C | 4.06 | 0.61 | -15.53

Row | Compound | Inhibition [1] [%] | Inhibition [2] [%] | Inhibition [3] [%]
41 | O=S(=O)(c1ccc2nncn2c1)N(Cc1cc(F)cc(F)c1)c1ccc(F)c(F)c1 | 12.12 | 1.89 | -12.17
42 | CCOc1ccc(-n2ccn3c(=O)n(CC(=O)Nc4ccc(Br)cc4)nc3c2=O)cc1 | 8.93 | 2.12 | -3.26
43 | CCc1ccc(NC(=O)Cn2nc3c(Sc4ccccc4)nccn3c2=O)cc1 | 6.05 | 4.46 | -8.51
44 | O=C(CCc1nnc2c(N3CCCCC3)nc3ccccc3n12)NCc1ccccc1Cl | 12.77 | 4.01 | -16.16
45 | C=Cc1ccc(CN(c2ccc(CC)cc2)S(=O)(=O)c2cccn3c(C)nnc23)cc1 | 2.48 | 4.32 | -7.66
46 | Cc1ccc(-c2ccc3nn(Cc4cccc(Cl)c4)c(=O)n3n2)cc1C | 12.21 | 1.14 | -10.16
47 | CC(C)Cn1c(=O)c2sccc2n2c(=O)n(Cc3cccc(Br)c3)nc12 | 8.23 | -0.42 | -24.19
48 | Cc1cccc(C)c1NC(=O)Cn1c(=O)c2nnc(C(C)C)n2c2ccccc21 | 1.46 | 4.52 | -19.69
49 | CCCCNC(=O)Cn1nc2n(Cc3ccco3)c(=O)c3sccc3n2c1=O | 5.33 | 0.44 | -11.54
50 | CSc1ccc(CNC(=O)Cn2nc3c(N4CCN(c5ccccc5)CC4)nccn3c2=O)cc1 | 15.47 | 1.95 | -6.85
51 | Cc1ccc(C)c(C(=O)CSc2nnc3c(=O)n(-c4ccc(F)c(F)c4)ccn23)c1 | 16.06 | 4.02 | -10.11
52 | Cc1ccc(-c2cc3c4nn(CC(=O)Nc5ccc6c(c5)OCO6)c(=O)n4ccn3n2)cc1 | 10 | 9.65 | -32.25
53 | CCc1ccc(N(Cc2ccc(F)cc2)S(=O)(=O)c2cccn3c(C)nnc23)cc1 | -1.65 | 6.88 | -7.64
54 | COc1cccc(NC(=O)Cn2nc3c(Oc4ccccc4)nccn3c2=O)c1 | -9.5 | 1.78 | -2.51
55 | O=S(=O)(c1cccn2cnnc12)N(Cc1ccc(F)cc1)c1ccc(F)c(F)c1 | 4.99 | 2.27 | -6.23
56 | CCCCN(CC)c1ccc2nnc(CCc3nc(-c4ccc(Br)cc4)no3)n2n1 | 10.38 | 6.33 | -10.77
57 | CCc1nnc2c(S(=O)(=O)N(Cc3ccccc3C)c3ccc(C(C)C)cc3)cccn12 | 3.73 | 21.84 | -8.38
58 | Cc1ccc(Sc2nccn3c(=O)n(CC(=O)Nc4ccc(Br)cc4C)nc23)c(C)c1 | -0.35 | -0.15 | -17.66
59 | CCOc1ccc(NC(=O)Cn2nc3c4cc(-c5ccc(C)cc5)nn4ccn3c2=O)cc1 | 14.64 | 1.16 | -37.08

Reference: ChEMBL document CHEMBL4513146, “CO-ADD screening of Karazin Kharkiv National University (Ukraine) compounds”
